# JMJD2E inh = blocks human JMJD2E demethylase activity; JMJD2E catalytic domain, FDH-coupled NADH fluorescence (FDH is formaldehyde dehydrogenase); actives 1.6% (n = 230,000); Potency, µM (top dose mostly 57.1 µM), for the others: top-dose activity change, negative = inhibition, hits mostly inhibitors; active means well fitted inhibition curve with a large enough effect, not every such curve was filed as active; inconclusive means small, poorly fitted or top-dose-only effect, or another doubt; inactive means no such curve, though single readings can be large or run the other way;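 further: potency means the concentration at half of the fitted maximal effect; 0% = wells with enzyme and -100% = buffer wells without enzyme; nearly all actives have a fitted effect of over 50% in size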
# Target sequence (B2RXH2 1-337 limits assumed): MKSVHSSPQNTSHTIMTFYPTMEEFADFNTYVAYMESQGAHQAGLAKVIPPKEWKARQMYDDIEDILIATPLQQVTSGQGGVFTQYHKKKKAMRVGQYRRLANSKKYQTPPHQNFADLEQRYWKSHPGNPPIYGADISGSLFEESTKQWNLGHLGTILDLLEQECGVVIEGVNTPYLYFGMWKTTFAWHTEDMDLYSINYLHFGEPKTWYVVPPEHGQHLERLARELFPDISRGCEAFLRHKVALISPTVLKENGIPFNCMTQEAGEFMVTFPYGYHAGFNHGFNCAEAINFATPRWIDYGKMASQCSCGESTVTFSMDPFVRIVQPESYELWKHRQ
# CBFb RUNX1 block = blocks binding between human CBF-beta and RUNX1 | Q01196+Q13951 | AlphaScreen CBFb-His/RUNX1-biotin binding, biochemical | Potency, µM (titrated, usually from 59.8 µM), for the others: at the top dose activity, negative = inhibition, usual class: inhibitors | 230,000 tested, under 10 active | AID 1477; further: % of control where 0% means no effect
#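 Compounds were screened at multiple concentrations against a preformed CBF-beta(His)/RUNX1(biotin) complex (30 nM of each) for 15 min at room temperature, followed by 90 min with nickel and streptavidin beads and AlphaScreen reading.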
# LMNA splice mod = changes lamin A minigene splicing in HeLa cells; HeLa LMNA splicing GFP/RFP minigene ratio, 48 h; Potency, µM (doses to about 46.1 µM), inactives show top-dose ratio change, negative = inhibition, hits mostly inhibitors; actives 0.01% (n = 200,000); AID 1487; active means well fitted inhibition curve with a large enough effect in the signal ratio, with a control signal flat, not every such curve was filed as active; inconclusive means small, poorly fitted or top-dose-only effect, or effect the other way, or a change in a side signal; the % refers to the signal ratio; further: potency means the concentration at half of the fitted maximal effect; on the % scale 0 is the no-effect control and ±100 the full control effect
#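 S3 HeLa cells stably expressing lamin A-EGFP splicing minigene plus DsRed2, 600 cells/well, 48 h compound exposure at 37C. Laser-scanning cytometry; analysed as GFP (500-530 nm)/RFP (575-640 nm) total intensity ratio; 0.5% DMSO vehicle.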
# Tau fibril FP = tau fibrillization inhibition (FP) | AID 1468 | P10636 | actives 0.39% (n = 280,000) | K18 P301L tau heparin fibrillization, Alexa594 FP, 6 h | Potency, µM (highest dose often 57.7 µM), inactives show at the top dose activity, negative = inhibition, most hits filed as inhibitors; further: potency means the concentration at half of the fitted maximal effect; on the % scale 0 is the no-effect control and ±100 the full control effect; nearly all actives have a fitted effect of over 55% in size
# Target sequence (P10636 561-689 P618L limits assumed): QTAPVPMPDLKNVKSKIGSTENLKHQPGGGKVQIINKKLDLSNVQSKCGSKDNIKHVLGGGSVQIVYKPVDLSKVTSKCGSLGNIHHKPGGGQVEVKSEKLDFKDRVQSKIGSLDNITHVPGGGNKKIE
#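 K18 P301L tau (15 uM unlabeled/0.24 uM Alexa 594-labeled, final) + compound + heparin 20 uM final; 100 mM NaOAc pH 7; 6 hr 37 C; ThT 30 uM final added, 1 hr RT; FP ex 555/em 632 nm.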
# Tau fibril ThT = tau fibrillization inhibition (ThT binding); P10636; recombinant tau K18 P301L, heparin-induced fibrillization, ThT fluorescence; Potency, µM (series often up to 57.4 µM), without a hit: top-dose activity, negative = inhibition, most hits filed as inhibitors; actives 2.1% (n = 270,000); AID 1460; further: potency means the concentration at half of the fitted maximal effect; on the % scale 0 is the no-effect control and ±100 the full control effect; nearly all actives have a fitted effect of over 55% in size
#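 ThT emission at 510 nm, taken 1 hr after adding 30 uM dye, quantifies aggregates formed when 20 uM heparin acts on human tau K18 P301L for 6 hr at 37 C.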
# Tau fluor cs = counter-screen for tau fibril formation inhibitors; tau K18 P301L (four-repeat tau fragment) Alexa594 fluorescence, heparin fibrillization; Potency, µM (highest dose often 57.7 µM), for inactives: at the highest dose activity change, negative = decrease; actives 0.93% (n = 280,000); further: potency means the concentration at half of the fitted maximal effect; on the % scale 0 is the no-effect control and ±100 the full control effect; nearly all actives have a fitted effect of over 55% in size
#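 Human K18 P301L tau (15 uM unlabeled plus 0.24 uM Alexa 594-labeled, final) in 100 mM sodium acetate pH 7 was mixed with compound and 20 uM heparin and incubated 6 hr at 37 C.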
# * hit, by the source's call; u = inconclusive; x = no result given; ! = a repeat was not active; [ ] = dose if it differs, or a comment. The list is not random: actives were taken first. Their share in the collection is about 3.2%. Unless noted, the call rests on the fitted dose curve; in most records, active means well fitted curve in the direction sought with a large enough effect; inconclusive means small, poorly fitted or top-dose-only effect, or another doubt; inactive means no such curve, though single readings can be large; an effect the other way counts as inactive or inconclusive.
SMILES,JMJD2E inh,CBFb RUNX1 block,LMNA splice mod,Tau fibril FP,Tau fibril ThT,Tau fluor cs
C=CCCC#N,x,7%[21.7 µM],x,x,x,x
COC(=O)C1C(O)C(C)C(O)C(C)/C=C\C=C(/C)C(=O)Nc2c(C)c(OC(C)=O)c3c(c2O)C(=O)C(C)=C2OCOC(=C23)/C(C)=C/C(C)(O)C(O)C(C)C1O (stereo not given),u,-24%,x,u,32µM*,u
NC(Cc1cc(O)c(O)cc1O)C(=O)O (stereo not given),13µM*,x,u,u,14µM*,u
O=C1NC(=S)NC(=O)C1=Cc1cccn1-c1ccc(O)cc1,-5%,-11%,x,-7%,25µM*,u
CC(=O)N1CCN(c2ccc(OCC3CO[C@@](Cn4ccnc4)(c4ccc(Cl)cc4Cl)O3)cc2)CC1 (stereo not given in full),3%,-26%,x,-10%,u,u
CN(C)C1C(=O)C(C(N)=O)=C(O)[C@@]2(O)C(=O)C3=C(O)c4c(O)cccc4[C@](C)(O)C3C(O)C12 (stereo not given in full),8.9µM*,x,x,u,u,u
Cc1cccc(-n2c(/C=C/c3c[nH]c4ccccc34)nc3ccccc3c2=O)c1,x,x,x,1%,u,4µM*[quencher]
CCC1(C)CC(C(N)=S)CCO1 (stereo not given),u,-5%,x,u,13µM*,-14%
C=CCn1c(O)c(C(C)=Nc2ccc(N(CC)CC)cc2)c(=O)[nH]c1=O,u,4%,u,-4%,u,-14%
C=CCSc1nc2c(c(-c3ccsc3)c1C#N)CN(C)CC2,u,-22%,x,u,14µM*,20µM*[quencher]
S=C(S)N1CCCC1,u,u,u,u,32µM*,-14%
CN1CCC2(CC1)C(C#N)=C(N)NC(S)=C2C#N,u,-19%,-4%[46 µM],u,22µM*,u
Cc1ccc2c(c1)cc(C(=O)Nc1ccccc1C)n2C,x,x,u,2%,0%,6%
CN1C(=O)/C(=C/c2cccn2-c2ccc3ccccc3c2)C(=O)NC1=S,-2%,u,-17%,32µM*,16µM*,18µM*[quencher]
C[C@@H]1C[C@H]2OC(=O)C3(CO3)[C@H]2[C@H](O)[C@]2(C)C(=O)C3OC3[C@@H]12 (stereo not given in full),13%,11%,x,u,u,-8%
CC(=O)C1=NOC(CNc2ncc(C(F)(F)F)cc2Cl)C1 (stereo not given),5%,1%,u,1%,4%,5%
COc1ccc2c(c1)CC[C@@H]1[C@@H]2CC[C@]2(C)[C@@H](NCCCCCCN3C(=O)C=CC3=O)CC[C@@H]12,x,-13%,x,1%,-12%,-5%
CCOC(=O)c1ccc(NC(=O)CSc2cc(=O)n(CC)c3ccccc23)cc1,x,x,u,u,4%,-22%
Nc1c(C(=O)Nc2ccc(Cl)cc2)sc2nc3c(cc12)N1CCC3CC1,x,x,x,-22%,u,u
O=c1c2ccccc2nc(/C=C/c2ccc(O)cc2)n1-c1cccc(O)c1,u,3%,x,0%,3%,-23%
COC(=O)C1=Nc2ccccc2/C1=C\c1c(O)n(-c2ccc(OC)cc2)c(=O)[nH]c1=O,18µM*,-20%,u,u,u,u
Cc1cc(C(=O)O)sc1C(N)C(=O)O (stereo not given),u,17%,x,-15%,u,-16%
CC(C)C[C@H]1C(=O)N2CCC[C@@H]2[C@]2(O)O[C@](NC(=O)[C@@H]3C=C4c5cccc6[nH]c(Br)c(c56)C[C@H]4N(C)C3)(C(C)C)C(=O)N12,u,-4%[21.7 µM],x,4%,u,u
Cn1nc(-c2ccc(C(=O)Nc3ccc(OC(F)(F)F)cc3)cc2)c2ccccc2c1=O,x,x,u,u,12%,-12%
NC(N)=Nc1ccc2[nH]c3c(c2c1)C[C@@]1(O)[C@H]2Cc4ccc(O)c5c4[C@@]1(CCN2CC1CC1)[C@H]3O5,10µM*,4%,u,-1%,1%,-4%
SMILES,JMJD2E inh,CBFb RUNX1 block,LMNA splice mod,Tau fibril FP,Tau fibril ThT,Tau fluor cs
CC(CCC(=O)O)C1CCC2C3C(=O)C[C@@H]4CC(=O)CC[C@@]4(C)C3CC(=O)[C@]12C (stereo not given in full),-5%,x,u,-4%,-6%,-7%
O=C(N/N=C/c1c(O)n(Cc2ccccc2)c(=O)[nH]c1=O)c1ccccc1O,-3%,-5%,-8%,u,8%,-5%
CC(=O)[O][Hg][c]1ccccc1,2.2µM*,18%,u,u,u,u
CC1=NCCc2c1[nH]c1cc(O)ccc21,u,u,u,-2%,u,18µM*![quencher]
Nc1cc2nc3ccccc3nc2cc1N,-2%,-6%,x,u,10µM*,u
COc1cc(C(=O)NCCSc2c(-c3ccccc3)[nH]c3ccccc23)cc(OC)c1OC,x,x,x,-2%,-9%,8.9µM*[quencher]
Cc1ccc(N2C(=O)/C(=C/c3ccc(CN(CCC#N)S(C)(=O)=O)o3)C(=O)NC2=S)cc1,u,u,-2%,u,22µM*,-22%
Cc1cccc(N2C(=O)CSC23C(=O)N(CC(=O)Nc2cccc(Cl)c2)c2ccccc23)c1 (stereo not given),x,x,-24%[46 µM],25µM*,11%,u
CC(N)[C@@H](O)c1ccccc1 (stereo not given in full),9%,x,-11%,-4%,0%,0%
O=C1NC(=O)N(c2ccccc2F)C(=O)/C1=C/c1ccc(Sc2nc3ccccc3[nH]2)o1,u,u,-12%,-22%,13µM*,-11%
Oc1cc2c(cc1O)[C@H]1c3ccccc3CN[C@H]1CC2,25µM*,3%,x,u,u,u
O=[N+]([O-])c1ccc(N2CCNCC2)c2ncccc12,1%,9%,-6%,-2%,u,-13%
O=C(N/N=C/c1c(O)n(CCc2ccc(F)cc2)c(=O)[nH]c1=O)c1ccncc1,u,u,x,12%,u,-19%
Cc1c(N=Nc2c(O)[nH]c(=S)[nH]c2=O)c(=O)n(-c2ccccc2)n1C,-6%,-12%,-13%,u,u,-7%
COc1ccc2[nH]cc(CCN=C(NC(=O)c3ccccc3OC)Nc3nc(C)cc(C)n3)c2c1,x,x,x,10%,u,u
CCn1c(P(C)(=O)O)nc2ccccc21,7%,2%,-13%,-3%,-9%,-7%
COc1ccc(CN2C(=O)NC(=O)/C(=C/c3ccc([N+](=O)[O-])s3)C2=O)cc1,25µM*,x,x,25µM*,7.9µM*,u
